The results in this text go back to PubChem BioAssay (NCI).

The panel holds about 83,000 compounds, 20% with a hit somewhere; the sample as a whole holds those more often.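 Activity criterion: percent growth below 10, measured after cells in 96-well plates were exposed to a single compound concentration for 48 hours.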 Values without a mark were called inactive. Active and inactive are the calls of the source.

What all share (experiment): NCI-60 one-dose screen, 48 h (100 = growth as untreated, 0 = no growth, -100 = all killed)
What all share (settings): 10 µM unless noted

The test system of assay [1] is HCT-15 colon.
The subject of assay [2] is HT29 colon.
Assay [3] relates to SNB-75 CNS.
In assay [4] the test system is SNB-19 CNS.
Assay [5] concerns U251 CNS.
Assay [6] has as its system PC-3 prostate.
For assay [7], the system named is SK-MEL-5 melanoma.
Assay [8] concerns LOX IMVI melanoma.
Assay [9] deals with SK-MEL-28 melanoma.
The subject of assay [10] is UACC-62 melanoma.

`CCC1C(=O)COC1=O` (stereo unspecified): the growth is 103% in assay [1]; 62.7% in assay [2]; 91% in assay [3]; 99.3% in assay [4]; 85% in assay [5]; 74.3% in assay [6]. For the same molecule, the growth in assay [7] is 102%; in [8], 93.2%; in assay [9], 112%.

For the molecule `Cn1cc(-c2csc(-c3cn(CCCN4CCCCC4)c4ccccc34)n2)c2cccnc21`, the growth in assay [1] is -78.2% (active); in assay [2] it was -87.7% (active); in assay [3], 49.3%; in assay [4] it was -65.6% (active); in assay [5] it was -90.5% (active); in assay [6] it was -55.7% (active). Moreover, the values for the growth in assay [7], in [8] and in [9] were -98.5% (active), -71.9% (active) and -82.6% (active), respectively.

Consider `Cn1cc(-c2csc(-c3cn(CCN)c4ccc(F)cc34)n2)c2cccnc21`, for which the growth is 55.9% in [1]; 74.7% in [2]; 75.7% in [3]; 77.7% in assay [4]; 81.4% in [5]; 61.3% in assay [6]. For the same molecule, the growth in assay [7] is 57%; in assay [8], 60.4%; in assay [9], 98.2%.

Turning to `Cc1cc(N2CCOCC2)nc(N(CCCNc2ccnc3cc(Cl)ccc23)Cc2ccco2)n1`, the growth was 24% in assay [1]; -2.68% (active) in assay [2]; 51.6% in [3]; 20.4% in assay [4]; 25.4% in [5]; 34.7% in assay [6]. For the same molecule, the growth in [7] is 11.3%; in assay [8] it was 4.95% (active); in assay [9], 49.5%.

On to `CCCCCCCN(CCCCCCC)C(=N)c1ccnc2ccccc12`, for which the growth is -72.1% (active) in assay [1]; -50.2% (active) in assay [2]; -68.3% (active) in assay [3]; -51.1% (active) in assay [4]; -87.5% (active) in assay [5]; -22.4% (active) in assay [6]. In addition, the values for the growth in assay [7], in [8] and in assay [9] were -98.3% (active), -94.4% (active) and -74.1% (active), respectively.

As for `NCCn1cc(-c2nc(-c3c[nH]c4ncccc34)cs2)c2ccccc21`, the growth in [1] was 88.6%; in assay [2] it was 98.2%; in [3] it was 61.9%; in assay [4], 89.4%; in assay [5] it was 91.5%; in assay [6], 70.2%. In addition, the growth was 77.2% in assay [7], 89.9% in [8] and 107% in [9].

In the case of `CCCCC/C(=C\c1ccccc1)C1OC(C)C(C)O1` (stereo unspecified), the growth is 109% in assay [1]; 81.3% in [2]; 92.2% in assay [3]; 98.6% in assay [4]; 86.3% in [5]; 69.6% in assay [6]. The growth in assay [7] is 92.8%; in [8] it was 97.9%; in [9], 106%.

For the molecule `O=C(/C(=C(\C(=O)c1ccccc1)c1ccccc1)c1ccccc1)c1ccccc1`, the growth was 24% in [1]; 37.6% in assay [2]; 72.8% in assay [3]; 74% in [4]; 47.3% in assay [5]; 30% in assay [6]. In addition, the growth in assay [7] was 59.5%; in [8] it was 64.6%; in assay [9] it was 89.8%.

For `O=C(NCN1C(=O)c2cccc3cccc(c23)C1=O)N1CCC(Cc2ccccc2)CC1`, the growth was 104% in assay [1]; 70.1% in [2]; 89.4% in assay [3]; 92.5% in assay [4]; 97.5% in assay [5]; 72.9% in assay [6]. Moreover, the growth in assay [7] was 101%; in assay [8], 97.5%; in assay [9] it was 107%.

Turning to `COc1cc(/C=C/c2cc(/C=C/c3ccc(O)c(OC)c3)n(-c3ccccc3)c(=O)n2)ccc1O`, the growth was 80.8% in assay [1]; -13% (active) in assay [2]; 56.9% in assay [3]; 76.2% in [4]; 56.1% in assay [5]; 70.4% in assay [6]. For the same molecule, the growth is 69.9% in assay [10], 61% in assay [8] and 78.8% in [9].

`COc1c(N)c2c(c([N+](=O)[O-])c1OC)C(=O)OC2`: the growth in assay [1] was 105%; in [2], 102%; in [3], 98.7%; in assay [4], 102%; in [5], 110%; in assay [6], 96.7%. For the same molecule, the growth in assay [7] is 113%; in assay [9], 108%.

As to `COc1cc2nc(Cl)nc(Nc3cccc(C(=O)/C=C/c4ccc(Cl)cc4)c3)c2cc1OC`, the growth in assay [1] is 2.93% (active); in assay [2] it was 19.6%; in assay [3] it was 81.3%; in assay [4], 54.6%; in [5], 50.7%; in assay [6], 56%. Also, the growth in assay [7] was 83.9%; in assay [9], 74.2%.

Turning to `O=C1C=Cc2ncccc2C1=O`, the growth in assay [1] was 80.3%; in assay [2] it was 108%; in assay [3], 119%; in assay [4], 85.2%; in assay [5], 42.2%; in [6], 88.5%. Further, the values for the growth in [7] and in assay [9] were 92.9% and 121%, respectively.

For the molecule `CC(=O)c1c(C)[nH]c(-c2nc3ccc(N4CCN(C)CC4)cc3[nH]2)c1-c1ccc(OCC2CCOCC2)cc1`, the growth in [1] was 5.23% (active); in [2], 8.59% (active); in assay [3], -9.92% (active); in [4], 42.7%; in assay [5], 48.2%; in assay [6], 40.4%. For the same molecule, the growth in assay [7] was -1.59% (active); in assay [9], 45.7%.

Consider `COc1ccccc1-n1cnc(N)c1C(=O)c1cc(OC)c(OC)c(OC)c1`, for which the growth was 35.5% in [1]; 11.7% in [2]; 8.36% (active) in [3]; 55.1% in assay [4]; 36.8% in assay [5]; 50.2% in assay [6]. Besides, the growth in [7] is 28.5%; in [9] it was 51.5%.

With `COc1ccc(NC(=O)c2ccc3c(c2)nc(-c2cc4ccccc4[nH]c2=O)n3-c2cc(C(C)(C)C)[nH]n2)cc1`, the growth was 95.5% in [1]; 106% in assay [2]; 76.2% in [3]; 75.4% in [4]; 85.6% in assay [5]; 79.1% in assay [6]. For the same molecule, the growth was 84% in assay [7] and 93.2% in [9].

On to `CN1CCN(CC#CCn2c3c(c4ccccc42)C[C@]2(C)[C@H]4CC[C@@H]5[C@H]6[C@H]7OC(=O)[C@@]6(CCC7(C)C)CC[C@@]5(C)[C@]4(C)CC[C@H]2C3(C)C)CC1`, for which the growth in assay [1] was 38.1%; in [2], 30.4%; in assay [3], 113%; in assay [4], 87.6%; in [5], 25%; in assay [6], 58.5%. For the same molecule, the figures for the growth in assay [7] and in assay [9] were 93.3% and 106%, respectively.

In the case of `COc1ccc(-c2cc(-c3cccs3)n(N=O)c(=O)c2C#N)cc1`, the growth in [1] was 129%; in assay [2], 107%; in assay [3], 88.9%; in assay [4], 99.1%; in [5] it was 112%; in assay [6] it was 104%. Also, the growth in assay [10] was 95.4%; in assay [8], 96.3%; in assay [9] it was 124%.

On to `Cc1ccccc1-c1nc(C(Cl)Cl)nc2cc(-c3ccccc3)nn12`, for which the growth in [1] is 36.1%; in [2], 13.7%; in [3], 8.7% (active); in assay [4], 69.8%; in assay [5], 47.2%; in assay [6], 62%. In addition, the growth in [7] was 86.4%; in assay [9], 97.3%.

Regarding `Clc1ccccc1-c1nc(Nc2nc3ccccc3s2)nc(C(Cl)(Cl)Cl)n1`, the growth is 19.2% in [1]; 13.1% in [2]; 58.2% in assay [3]; 43.5% in assay [4]; 20.5% in assay [5]; 40.8% in assay [6]. Besides, the growth in assay [7] is 90.7%; in assay [9] it was 51.3%.

`COc1cc(NC(C)CN(CC(C)C)C(C)C)c2ncccc2c1` (stereo unspecified): the growth in assay [1] was 101%; in assay [2] it was 97.5%; in assay [3] it was 80.4%; in assay [4], 116%; in [5] it was 100%; in assay [6], 80.5%. Also, the growth in assay [10] is 106%; in assay [8], 94.7%; in [9], 122%.

As for `O=C1CN(c2ccccc2)C(=O)C1C(=O)Nc1ccc(Cl)c(Cl)c1` (stereo unspecified), the growth in [1] is 27.9% [100 µM]; in assay [2] it was 3.98% [100 µM] (active); in assay [3], 6.38% [100 µM] (active); in [4] it was 3.37% [100 µM] (active); in [5], -7.08% [100 µM] (active); in [6], 27.1% [100 µM]. The growth is -6.23% [100 µM] (active) in assay [7] and 33.4% [100 µM] in assay [9].

Take `N#CC1=C(N)Oc2c(c(N)nn2-c2ccccc2)C1c1ccc(Cl)cc1Cl` (stereo unspecified): the growth was 100% in [1]; 115% in assay [2]; 73.2% in assay [3]; 95.2% in assay [4]; 91.6% in [5]; 94.5% in assay [6]. Further, the growth is 101% in assay [7] and 104% in assay [9].

For `CCCCN1CCCCn2c1nc1c2c(=O)n(C)c(=O)n1C`, the growth is 108% in [1]; 102% in [2]; 94.1% in [3]; 104% in [4]; 95% in [5]; 108% in [6]. In addition, the values for the growth in assay [10], in [8] and in [9] were 101%, 99% and 117%, respectively.

`C=C(C)[C@@H]1CC[C@]2(C(=O)O)CC[C@]3(C)[C@H](CC[C@@H]4[C@@]5(C)C/C(=C/c6cccc(I)c6)C(=O)C(C)(C)[C@@H]5CC[C@]43C)[C@@H]12`: the growth was 19.4% in [1]; 9.1% (active) in [2]; -36.5% (active) in [3]; 38% in assay [4]; 18.4% in [5]; 15.5% in [6]. For the same molecule, the growth in [7] was 13.9%; in assay [9], 75.4%.

As for `COc1cc(C(=O)/C=C/c2cc(-c3ccc4c(c3)OCO4)n[nH]2)cc(OC)c1OC`, the growth in assay [1] is 19.6%; in [2], 3.4% (active); in assay [3], 26.7%; in assay [4], 33.2%; in assay [5], 5.54% (active); in assay [6] it was 6.51% (active). For the same molecule, the growth in [7] was 63%; in assay [9], 76.2%.

Consider `O=C(Nc1ccc(/C=C2\SC(=O)N(Cc3ccc(OC(F)(F)F)cc3)C2=O)cc1)c1ccc(Cl)c([N+](=O)[O-])c1`, for which the growth in assay [1] is 72.5%; in [2], 11.3%; in assay [3], 85.5%; in assay [4], 36.8%; in [5] it was -18.8% (active); in [6] it was 9.15% (active). Moreover, the growth in assay [10] was 94.4%; in assay [8], 73.1%; in [9], 95.5%.

For the molecule `CC(C)(C)c1[nH]nc2c1C(c1cc3ccccc3[nH]c1=O)Nc1cc(C(=O)OCc3ccccc3)ccc1N2` (stereo unspecified), the growth is 55.3% in [1]; 62.1% in assay [2]; 71.7% in assay [3]; 61.7% in [4]; 51.6% in assay [5]; 41.4% in assay [6]. Besides, the growth in assay [7] is 39.3%; in assay [9], 77.2%.

On to `CC(=O)Oc1ccccc1C(=O)/C=C/c1cccc([N+](=O)[O-])c1`, for which the growth was 54.9% in [1]; 48.8% in assay [2]; 60.2% in [3]; 81.1% in assay [4]; 54.3% in assay [5]; 71.1% in assay [6]. Moreover, the growth in assay [7] is 89.3%; in assay [9] it was 95.6%.
